Only some compounds are listed: those with a hit (about 4.5% of all), similar ones and a draw of the others.
DAX1 inh-1 – NR0B1 (DAX1) inhibition; P51843; HEK293 Gal4-DAX1 luciferase reporter, luminescence; hit rate 0.99% among 340,000; inhibition, % at 6.75 µM;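 active = inhibition above the mean over all tested compounds plus 3 SD, cut at about 4.2% in these data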;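 also: 0% = DAX1-transfected cells with DMSO and 100% = empty-vector control cells with DMSO; inhibition shows as a rise in luminescence from relieved DAX1 repression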
Target sequence (P51843 207-470 limits assumed): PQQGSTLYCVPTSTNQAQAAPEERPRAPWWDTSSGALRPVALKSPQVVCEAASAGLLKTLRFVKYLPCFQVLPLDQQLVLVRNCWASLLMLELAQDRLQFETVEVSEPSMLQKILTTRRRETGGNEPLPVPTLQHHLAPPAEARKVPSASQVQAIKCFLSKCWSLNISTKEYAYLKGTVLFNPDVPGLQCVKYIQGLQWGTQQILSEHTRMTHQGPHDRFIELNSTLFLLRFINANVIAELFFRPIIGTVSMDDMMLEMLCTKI
GAA850 FXN act – frataxin GAA850 promoter activation; HEK293 lucGAA850 FXN promoter luciferase reporter, 24 h; percent of 10 µM SAHA response; activation, % at 6 µM; hit rate 0.56% among 360,000;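 active = activation above the average of all compounds screened plus 3 SD, cutoff fixed separately per campaign, cut at about 7.5% in these data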;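 also: 0% = DMSO wells and 100% = 10 µM SAHA wells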
DAX1 inh-2 – blocks DAX1 repression of SF-1 activated StAR promoter; HEK293T StAR-luciferase reporter, SF-1/DAX-1 repression relief; hit rate 1.1% among 370,000; inhibition, % at 6.8 µM;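 active = inhibition above the mean over all tested compounds plus 3 SD, cut at about 3.6% in these data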;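 also: 0% = DAX-1 cells with DMSO and 100% = cells lacking DAX-1 with DMSO; higher inhibition means more luminescence from relief of DAX-1 repression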
hcDAF-12 act – H. contortus DAF-12 activation, primary screen; HEK293 hcDAF-12 lit1-tk-luc reporter, luminescence; 0% DMSO, 100% Δ7-dafachronic acid; activation, % at 6.8 µM; hit rate 1.4% among 370,000; AID 652067;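 active = activation above the mean of all tested compounds plus 3 SD, cut at about 5.5% in these data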;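 also: 100% = response to 3 µM Δ7-dafachronic acid high control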
ssDAF12 agonist – S. stercoralis DAF-12 activation, primary screen | activation, % at 6.8 µM | AID 652126 | HEK293 ssDAF-12/GRIP1 lit1-tk-luc reporter, luminescence; % of 3 µM dafachronic acid response | hit rate 1% among 370,000;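 active = activation above the mean over all tested compounds plus 3 SD, cut at about 0.9% in these data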;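 also: 0% = DMSO-only wells and 100% = 3 µM delta7-dafachronic acid wells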
hgDAF12 agonist – hgDAF-12 agonism, primary luciferase screen | AID 687014 | hit rate 1.8% among 370,000 | activation, % at 6.8 µM | HEK293 GAL4-hgDAF12 UAS-luciferase reporter, agonist luminescence; normalized to butyrate control;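 active = activation above a cutoff set at the mean of all screened compounds plus 3 SD, cut at about 10% in these data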;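 also: 0% = DMSO wells and 100% = sodium butyrate wells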
The depositor's hits bear a star.

`COC(=O)c1cc(-c2cccc(C(F)(F)F)c2)c(=O)n2c1CCC2` gave DAX1 inh-2 -1.3, hcDAF-12 act 1.8, ssDAF12 agonist -0.9 and hgDAF12 agonist 1.4.
O=C(Cc1ccc([N+](=O)[O-])cc1)Nc1nccs1 was read as DAX1 inh-1 7.2*, GAA850 FXN act -0.2, DAX1 inh-2 0.3, hcDAF-12 act -0.7, ssDAF12 agonist -0.5 and hgDAF12 agonist 0.3.
Screening CCN(CC)c1ccc(NC(=O)c2cc3c(C)nn(-c4ccccc4)c3s2)cc1 returned DAX1 inh-2 -0.7, hcDAF-12 act 0.0, ssDAF12 agonist -1.8 and hgDAF12 agonist 0.2.
`Cc1ccc(Cc2c(-c3ccccc3)nc3cc(C)ccn23)cc1` gave DAX1 inh-1 2.3, GAA850 FXN act 3.5, DAX1 inh-2 3.2, hcDAF-12 act 4.0, ssDAF12 agonist 1.3* and hgDAF12 agonist 10.8*.
Screening COc1cc(O)sc1C=Nc1ccc(Cl)cc1Cl returned DAX1 inh-1 1.9, GAA850 FXN act 2.6, DAX1 inh-2 0.7, hcDAF-12 act -0.5, ssDAF12 agonist 1.1* and hgDAF12 agonist -0.9.
CCCCCCCCN1C(=O)[C@@H](CC(=O)NCc2ccc(C)o2)C[C@@]2(C(=O)OC)C1=C[C@H](C(C)C)O[C@@H]2C1CC1 was read as DAX1 inh-2 -1.7, hcDAF-12 act -2.2, ssDAF12 agonist -1.1 and hgDAF12 agonist 1.6.
For Cc1ccccc1NC(=O)COC(=O)/C=C/c1cn(-c2ccccc2)nc1-c1cccnc1 the results were DAX1 inh-1 0.3, GAA850 FXN act 1.2, DAX1 inh-2 -0.4, hcDAF-12 act 0.3, ssDAF12 agonist 1.1* and hgDAF12 agonist -0.4.
`Cc1cccc(C)c1NC(=O)CNC(=O)CCC(=O)N1CCOCC1` gave DAX1 inh-1 -0.7, GAA850 FXN act -0.6, DAX1 inh-2 3.7*, hcDAF-12 act 0.7, ssDAF12 agonist -1.3 and hgDAF12 agonist 1.5.
CC(COc1ccc(S(C)(=O)=O)cc1)CN1CCC(C(O)(c2ccccc2)c2ccccc2)CC1 (stereo unspecified) was read as DAX1 inh-2 -0.4, hcDAF-12 act -1.1, ssDAF12 agonist -1.8 and hgDAF12 agonist -0.3.
`Cc1ccc(-n2nnnc2SCC(=O)NCC2(N3CCCCC3)CCCCC2)c(C)c1` gave DAX1 inh-1 0.5, GAA850 FXN act 0.8, DAX1 inh-2 3.6*, hcDAF-12 act -1.3, ssDAF12 agonist -1.0 and hgDAF12 agonist -0.9.
For OC(c1cc(F)cc(Cl)c1)c1ncc(-c2ccccc2Cl)[nH]1 (stereo unspecified) the results were GAA850 FXN act -0.7, DAX1 inh-2 -1.2, hcDAF-12 act 1.4, ssDAF12 agonist -0.2 and hgDAF12 agonist 0.9.
Screening COc1ccc(C(=O)Nc2ccc(/C(C)=N/NC(=O)c3ccncc3)cc2)cc1 returned DAX1 inh-1 0.6, GAA850 FXN act 5.6, DAX1 inh-2 1.2, hcDAF-12 act 1.1, ssDAF12 agonist 0.4 and hgDAF12 agonist 9.4.
`COc1ccc(CC(NC(C)=O)C(=O)NC2CCN(C(=O)c3ccccc3F)CC2)cc1` (stereo unspecified) gave DAX1 inh-1 0.2, GAA850 FXN act 1.0, DAX1 inh-2 0.0, hcDAF-12 act -1.1, ssDAF12 agonist -0.6 and hgDAF12 agonist 0.2.
CCc1nc2c(OCc3cc(Cl)cc(Cl)c3)cccn2c1N(C)C(=O)Nc1ccccc1OC was read as GAA850 FXN act -1.3, DAX1 inh-2 0.3, hcDAF-12 act -1.7, ssDAF12 agonist -1.3 and hgDAF12 agonist -4.8.
COc1ccc(C)cc1Nc1n[n+](-c2ccccc2)c(-c2ccc(SC)cc2)s1 was read as DAX1 inh-1 3.5, GAA850 FXN act -1.9, DAX1 inh-2 0.3, hcDAF-12 act 2.0, ssDAF12 agonist -0.4 and hgDAF12 agonist 11.5*.
For CCc1ccccc1NC(=O)CN1C(=O)c2ccccc2S1(=O)=O the results were DAX1 inh-1 4.5*, GAA850 FXN act -1.7, DAX1 inh-2 0.0, hcDAF-12 act 1.9, ssDAF12 agonist -0.8 and hgDAF12 agonist -0.5.
`c1ccc2[nH]c(SCC3CCCCO3)nc2c1` (stereo unspecified) gave DAX1 inh-1 1.0, GAA850 FXN act 2.4, DAX1 inh-2 2.2, hcDAF-12 act 2.8, ssDAF12 agonist -0.3 and hgDAF12 agonist 11.2*.
COc1cc(C(=O)NC2CCCCN(Cc3cccc(Cl)c3)C2=O)cc(OC)c1OC (stereo unspecified) was read as DAX1 inh-2 -0.6, hcDAF-12 act -3.6, ssDAF12 agonist -1.6 and hgDAF12 agonist 1.2.
Screening CC(C)N1Cc2nnn(Cc3ccccc3)c2-c2cc(F)ccc2S1(=O)=O returned DAX1 inh-2 -1.2, hcDAF-12 act -3.5, ssDAF12 agonist -1.5 and hgDAF12 agonist -5.3.
For O=C(c1cccc(C(F)(F)F)c1)N1CC[C@H]2[C@H](CCCN2Cc2ccccc2)C1 the results were DAX1 inh-2 -0.9, hcDAF-12 act -0.9, ssDAF12 agonist -0.7 and hgDAF12 agonist -1.4.
`Oc1ccc(N=C/C=C/c2cccc(Br)c2)cc1-c1nc2ccccc2s1` gave DAX1 inh-1 0.4 and GAA850 FXN act 13.7*.
For N#Cc1ccccc1OCC(=O)OCC(=O)N1CCN(C(=O)c2ccco2)CC1 the results were DAX1 inh-1 0.9, GAA850 FXN act 0.9, DAX1 inh-2 1.7, hcDAF-12 act 0.3, ssDAF12 agonist -0.4 and hgDAF12 agonist 3.7.
Nc1cc(=O)[nH]c(SCC(=O)Nc2ccc(F)c(Cl)c2)n1 was read as DAX1 inh-1 -0.2, GAA850 FXN act -1.7, DAX1 inh-2 0.5, hcDAF-12 act -1.4, ssDAF12 agonist -1.1 and hgDAF12 agonist -0.1.
`COc1ccc(/C=N/NC(=O)c2nnn(-c3nonc3N)c2C)cc1OC` gave DAX1 inh-1 2.4, GAA850 FXN act 0.6, DAX1 inh-2 -0.5, hcDAF-12 act -1.2, ssDAF12 agonist -1.5 and hgDAF12 agonist -1.4.
`COc1ccc(C(=O)NNC(=O)c2cc3ccccc3cc2O)cc1` gave DAX1 inh-1 0.8, GAA850 FXN act 1.4, DAX1 inh-2 -0.6, hcDAF-12 act 2.5, ssDAF12 agonist -0.5 and hgDAF12 agonist 0.2.
O=c1/c(=C/c2ccccn2)sc2nc3ccccc3n12 was read as DAX1 inh-1 4.1, GAA850 FXN act 4.4, DAX1 inh-2 2.5, hcDAF-12 act 5.3, ssDAF12 agonist 1.3* and hgDAF12 agonist 8.7.
O=c1c(Cl)c(Nc2cccc(Cl)c2)cnn1-c1nc2ccccc2s1 was read as DAX1 inh-1 2.6, GAA850 FXN act -4.0, DAX1 inh-2 3.3, hcDAF-12 act 5.9*, ssDAF12 agonist -0.3 and hgDAF12 agonist 4.4.
`CNc1cnc(-c2ccc(F)c(F)c2F)cn1` gave GAA850 FXN act 5.9, DAX1 inh-2 3.8*, hcDAF-12 act 1.9, ssDAF12 agonist 0.5 and hgDAF12 agonist 12.1*.

Compound activity from PubChem.
